Measured values: PubChem BioAssay (NCATS)
Values joined by “and” are separate entries in the source; they are usually repeats but may differ in a detail not shown here. Identical values can stand only once. Inconclusive results are not listed. More than one record can exist for a structure, and the calls need not agree. Active and inactive are the calls of the source. Calls follow the shape of the dose curve; as a rule, active = well fitted inhibition curve with a large enough effect; inconclusive = small, poorly fitted or top-dose-only effect; inactive = flat fitted curve, though single readings scatter.

system: KB-3-1; assay: Cytotoxic Profiling of Annotated Libraries Using Quantitative High-Throughput Screening (AID 1296008); conditions: Five cell lines viability, CellTiter-Glo ATP luminescence, 48-72 h; max response: hits give low values; also: nearly all actives have a fitted effect of over 60% in size
Source text: Cell-based phenotypic screening is a commonly used approach to discover biological pathways, novel drug targets, chemical probes and high-quality hit-to-lead molecules. Many hits identified from high-throughput screening campaign are ruled out through a series of follow-up potency, selectivity/specificity, and cytotoxicity assays. Prioritization of molecules with little or no cytotoxicity for a more in-depth downstream evaluation influence the future direction of projects, so cytotoxicity profiling of the screening libraries at early stage is essential for increasing the likelihood of candidate success. […] For the annotated library, we also examined the primary targets and mechanistic pathways regularly associated with cell death. To our knowledge, this is the first study to use high-throughput screening to profile large libraries for cytotoxicity assessment in both normal and cancer cell lines. In summary, the results generated here constitutes a valuable resource for the scientific community and provides insight on identifying cytotoxic compounds with particular mechanisms of action, and prioritizing compounds with suitable cytotoxicity profile for further evaluation.
A pintool (Kalypsys) was used to transfer 23 nL of compound solution to the 1536-well assay plates. After 48 or 72 hr incubation at 37 degree Celsius, 5% CO2 and 95% humidity, 2.5 uL of CellTiter-Glo (Promega) was dispensed into each well using a dispenser (Aspect Automation, St. Paul, MN) with solenoid valves (Lee Valves, Westbrook CT). Plates were left at room temperature for 10 min before imaging the ATP-coupled luminescence using a ViewLux microplate imager (PerkinElmer, Waltham, MA).
% is scaled to controls: 0 for no effect and ±100 for the full control effect; potency is read from the fitted curve at half-maximal effect.

Row | Compound | outcome | max response | Potency
1 | Nc1ccc(S(=O)(=O)Nc2nccs2)cc1 | inactive | -16.1% (inactive) | 
2 | CC1=C(C/C=C(\C)CCC[C@H](C)CCC[C@H](C)CCCC(C)C)C(=O)c2ccccc2C1=O |  | -12.7% (inactive) | 
3 | c1ccc(CN(CC2=NCCN2)c2ccccc2)cc1 |  | -11.4% (inactive) and 8.49% (inactive) | 
4 | O=Cc1ccccc1C=O |  | -3.37% (inactive) | 
5 | C[C@@H]1CN(c2c(F)c(F)c3c(=O)c(C(=O)O)cn(C4CC4)c3c2F)C[C@H](C)N1 | inactive | -12.7% (inactive) | 
6 | Cc1ccc2nc(N)[nH]c(=O)c2c1Sc1ccncc1 |  | -5.1% (inactive) | 
7 | CCC(=O)Nc1ccc(O)cc1 |  | 18.3% (inactive) | 
8 | CCN(CC)CCNC(=O)c1cc(Cl)c(N)cc1OC | inactive | 7.45% (inactive) | 
9 | CO/N=C(\C(=O)N[C@@H]1C(=O)N2C(C(=O)O)=C(CSc3nc(=O)c(O)nn3C)CS[C@H]12)c1csc(N)n1 |  | -0.48% (inactive) | 
10 | COc1ccc2c(c1)C(=O)N(CCc1ccc(S(=O)(=O)NC(=O)NC3CCCCC3)cc1)C(=O)C2(C)C |  | 7.8% (inactive) and -5.8% (inactive) | 
11 | CN(C)CCCN1c2ccccc2Sc2ccc(Cl)cc21 |  | -6.48% (inactive) | 
12 | Cc1cc2nc3c(=O)[nH]c(=O)nc-3n(C[C@H](O)[C@H](O)[C@H](O)CO)c2cc1C |  | -1.52% (inactive) and 0.485% (inactive) | 
13 | CC(O)COc1ccccc1 (stereo not given) |  | 5.08% (inactive) | 
14 | OC[C@H]1O[C@@H](O[C@@H]2[C@@H](CO)O[C@](O)(CO)[C@H]2O)[C@H](O)[C@@H](O)[C@H]1O |  | -20% (inactive) | 
15 | O=C1NS(=O)(=O)c2ccccc21 |  | 20.6% (inactive) | 
16 | CCOc1nc2cccc(C(=O)O)c2n1Cc1ccc(-c2ccccc2-c2nn[nH]n2)cc1 |  | -0.374% (inactive) and 6.58% (inactive) | 
17 | CCOC(=O)[C@H](CCc1ccccc1)N[C@@H](C)C(=O)N1C(=O)N(C)C[C@H]1C(=O)O |  | 5.5% (inactive) and 4.49% (inactive) | 

Row | Compound | outcome | max response | Potency
18 | CC1(C)CO[C@@H](CC(=O)O)CN1 |  | 9.26% (inactive) | 
19 | N[C@H](C(=O)O)c1ccc(O)cc1 |  | 2.74% (inactive) | 
20 | CC(=O)Nc1ccc(/C=N/NC(N)=S)cc1 |  | -10.7% (inactive) and 2.19% (inactive) | 
21 | COc1ccc2[nH]c(S(=O)Cc3ncc(C)c(OC)c3C)nc2n1 (stereo not given) | inactive | 2.51% (inactive) | 
22 | CN(C)CCCN1c2ccccc2CCc2ccccc21 |  | -10.8% (inactive) | 
23 | COc1ccc(Cl)cc1C(=O)NCCc1ccc(S(=O)(=O)NC(=O)NC2CCCCC2)cc1 | inactive | -9.53% (inactive) | 
24 | CCN(CC)CCOC(=O)C1(C2CCCCC2)CCCCC1 |  | -11.2% (inactive) | 
25 | NC(CSCC(=O)O)C(=O)O (stereo not given) |  | -5.75% (inactive) | 
26 | O=C1O[C@H](CO)[C@@H](O)[C@H](O)[C@H]1O |  | 25.2% (inactive) | 
27 | CNC(=O)Oc1ccc2c(c1)[C@]1(C)CCN(C)[C@@H]1N2C | inactive | -5.47% (inactive) | 
28 | NC(=O)N/N=C/c1ccc([N+](=O)[O-])o1 |  | -7.34% (inactive) and -25.8% (inactive) | 
29 | COc1ccccc1O |  | -18.3% (inactive) and -7.82% (inactive) | 
30 | O=C(O)c1ccccn1 |  | -2.2% (inactive) | 
31 | Cc1cc2c(cc1S(N)(=O)=O)S(=O)(=O)CCC2 |  | -2.22% (inactive) | 
32 | Cc1cc(N)c2ccccc2[n+]1CCCCCCCCCC[n+]1c(C)cc(N)c2ccccc21 |  | -23.8% (inactive) | 9.2 µM (active)
33 | NC(=O)c1ncn([C@@H]2O[C@H](CO)[C@@H](O)[C@H]2O)c1N |  | 12% (inactive) | 
